± gives the standard deviation.

One test concerns MILI (PIWIL2) piRISC loaded with L1MC piRNA (26 nt). Kind of test: pre-steady-state target cleavage rate (min^-1); guide: L1MC piRNA 5'p-UAACUAAAUACUAUGCAAGCUGUAGG; MIWI and MILI are mouse PIWI proteins and EfPiwi is from a freshwater sponge; tags in brackets are library labels; higher = faster piRNA-guided slicing of the target. As to conditions: auxiliary factor: 500 nM mouse GTSF1. As for the experimental part: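 Cleave-'n-Seq: a library of target RNAs (target site embedded in constant flanks, ACAGCATTCCGCGTTAGTGATATCCG... 5' flank; DNA-blocked outside the site) at 0.1 nM was incubated with 1 nM active mouse MILI or MIWI piRISC (synthetic 5'-monophosphorylated piRNA guide) with or without 500 nM mouse GTSF1 at 33 °C for 1 min to 16 h. Uncleaved targets were sequenced and normalised to non-target controls, and the pooled three trials were fitted to a burst-and-steady-state model to give the pre-steady-state cleavage rate (min^-1; k3 is constrained to at most 1e-4). Sequence is the target site only; target names encode pairing extent (gX:gY) and contiguous / 1-mismatch / 2-mismatch / bulge geometry. Fits with R² ≤ 0 are excluded.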
With UCCUGGAUGAGCUUGCUUAGUAAUUAGUUA, the “pre-steady-state target cleavage rate” value was 0.191 ± 0.019.

Take UCCUGGAUGUCGAUGCAAAGUAUUUAGUUA: the “pre-steady-state target cleavage rate” value came to 0.00863 ± 0.0026.

In the case of UCCUCCUUCAGCUUGCAAAGUAUUUAGUUA, the “pre-steady-state target cleavage rate” value is 0.162 ± 0.015.

Consider UCCUCCAACAGCUUGCAUAGUAUUUAGUUA, for which the “pre-steady-state target cleavage rate” value came to 0.329 ± 0.017.

On to UCCUGGUACAGGUUGCAUAGUAUUUAGUUA, for which the “pre-steady-state target cleavage rate” value came out at 0.217 ± 0.022.

As for UCCUGCUACAGCUAGCAUAGUAUUUACAAA, the “pre-steady-state target cleavage rate” value is 0.0708 ± 0.018.

Take UCCUGGUACAGCCUGCAUAGUAUUUAGUUA: the “pre-steady-state target cleavage rate” value was found to be 0.186 ± 0.024.

On to UCCUGGAACAGCUUGCAUAGUAGUUAGUUA, for which the “pre-steady-state target cleavage rate” value was 0.138 ± 0.018.

As to UCCUGGAAGAGCUUGCAUAGUAUUAAGUUA, the “pre-steady-state target cleavage rate” value amounted to 0.21 ± 0.023.

As for UCCUGCUACUGCUUGCAUUGUAUUUAGUUA, the “pre-steady-state target cleavage rate” value was determined as 0.211 ± 0.018.

Consider UCCUGGAACAGCUUGCAUAGUCUUUAGUUA, for which the “pre-steady-state target cleavage rate” value turned out to be 0.197 ± 0.016.

Regarding UCCUGCUACAGCUUGCGUAGUAUUUAGUUA, the “pre-steady-state target cleavage rate” value came out at 0.206 ± 0.014.

As to UCCUGGAUGUGCUUGCAUAGUAUUCUAGUUA, the “pre-steady-state target cleavage rate” value worked out at 0.193 ± 0.045.

UCCUCCUACAGCUUGCAUAGUAUUAUGUUA: the “pre-steady-state target cleavage rate” value came to 0.15 ± 0.025.

Regarding UCCUGCUACAGCUAGCAUACUAUUUAGUUA, the “pre-steady-state target cleavage rate” value turned out to be 0.112 ± 0.018.

Take UCCUGGAUGUCGAUGCAUAGUAUUUAGUCA: the “pre-steady-state target cleavage rate” value came out at 0.111 ± 0.02.

Take UCCUGGAUGUGCAUUGCAUAGUAUUUAGUUA: the “pre-steady-state target cleavage rate” value was 0.182 ± 0.023.

With UCCUCCUACAGCUUGCAAAGUAUUUAGAAA, the “pre-steady-state target cleavage rate” value is 0.0823 ± 0.015.

For the sequence UCCUGGAUGUCGAAGCAUAGUAUAAAGUUA, the “pre-steady-state target cleavage rate” value turned out to be 0.0127 ± 0.0053.

As to UCCUGGAUGUCCUUGCAUAGUAAUUUAGUUA, the “pre-steady-state target cleavage rate” value came to 0.0401 ± 0.013.

For the sequence UCCUGGUACGAGCUUGCAUAGUAUUUAGUUA, the “pre-steady-state target cleavage rate” value amounted to 0.247 ± 0.045.

The same test, now with this note: auxiliary factor: none (no GTSF1).
As for UCCUGGAUGAGCUUGCUUAGUAAUUAGUUA, the “pre-steady-state target cleavage rate” value turned out to be 0.00839 ± 0.0025.

For the sequence UCCUGGAUGUCGAUGCAAAGUAUUUAGUUA, the “pre-steady-state target cleavage rate” value was 0.0036 ± 0.0027.

For UCCUCCUUCAGCUUGCAAAGUAUUUAGUUA, the “pre-steady-state target cleavage rate” value turned out to be 0.00632 ± 0.0021.

Take UCCUCCAACAGCUUGCAUAGUAUUUAGUUA: the “pre-steady-state target cleavage rate” value was determined as 0.00861 ± 0.0027.

In the case of UCCUGGUACAGGUUGCAUAGUAUUUAGUUA, the “pre-steady-state target cleavage rate” value came out at 0.0148 ± 0.004.

Regarding UCCUGGAUGUCGAACGUAUGUAUAAAGUUA, the “pre-steady-state target cleavage rate” value is less than 0.0001.

Regarding UCCUGGUACAGCCUGCAUAGUAUUUAGUUA, the “pre-steady-state target cleavage rate” value was 0.0143 ± 0.004.

For the sequence UCCUGGAACAGCUUGCAUAGUAGUUAGUUA, the “pre-steady-state target cleavage rate” value is 0.00378 ± 0.0026.

Consider UCCUGGAAGAGCUUGCAUAGUAUUAAGUUA, for which the “pre-steady-state target cleavage rate” value came out at 0.00346 ± 0.0028.

Consider UCCUGCUACUGCUUGCAUUGUAUUUAGUUA, for which the “pre-steady-state target cleavage rate” value came to 0.0081 ± 0.0024.

With UCCUGGAACAGCUUGCAUAGUCUUUAGUUA, the “pre-steady-state target cleavage rate” value came out at 0.00483 ± 0.0022.

As for UCCUGCUACAGCUUGCGUAGUAUUUAGUUA, the “pre-steady-state target cleavage rate” value was 0.00688 ± 0.0029.

In the case of UCCUGGAUGUGCUUGCAUAGUAUUCUAGUUA, the “pre-steady-state target cleavage rate” value amounted to 0.00428 ± 0.0034.

With UCCUCCUACAGCUUGCAUAGUAUUAUGUUA, the “pre-steady-state target cleavage rate” value stood at 0.00329 ± 0.0023.

As to UCCUGCUACAGCUAGCAUACUAUUUAGUUA, the “pre-steady-state target cleavage rate” value worked out at 0.0037 ± 0.0024.

With UCCUGGAUGUCGAUGCAUAGUAUUUAGUCA, the “pre-steady-state target cleavage rate” value came out at 0.00347 ± 0.0027.

In the case of UCCUGGAUGUGCAUUGCAUAGUAUUUAGUUA, the “pre-steady-state target cleavage rate” value turned out to be 0.0119 ± 0.0039.

Take UCCUGGAUGUCCUUGCAUAGUAAUUUAGUUA: the “pre-steady-state target cleavage rate” value is 0.00555 ± 0.0026.

In the case of UCCUGGUACGAGCUUGCAUAGUAUUUAGUUA, the “pre-steady-state target cleavage rate” value is 0.0102 ± 0.0039.

The record behind these values is the supplement of paper PMC10338343.
